Test results published in PubChem BioAssay AID1626 (SRMLSC, 2009).
Among all 220,000 compounds or so, about 2,000 (0.91%) were called active. Not shown: some 2% with an inconclusive outcome. Only a sample is shown. Entries with a potency or affinity are not part of this list. Unmarked numbers belong to inactive results. Cut-off read from the data, not from the text of the source: inconclusive = inhibition above about 80% without an active follow-up result; inactive = below that; test concentration not stated here.

test: M. tuberculosis H37Rv growth inhibitors, H37Rv strain (AID 1626); settings: stronger effect = higher value, concentration not given here;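 note: bacteria incubated seven days before Alamar blue readout; 0% = bacteria only wells and 100% = bacteria with antibiotic wells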

Row | SMILES | inhibition
1 | CCOC(=O)Nc1ccc2c(c1)nc(CN1CCOCC1)n2C | -2.73%
2 | CN(C)CCCN(C(=O)c1ccc2c(c1)CCCC2)c1nc2ccc(F)cc2s1 | 62.6%
3 | Cc1ccc2nc(N(CCCN(C)C)C(=O)c3ccc(S(=O)(=O)N(C)C)cc3)sc2c1 | -7.66%
4 | N#Cc1cnn2c1nc(N1CCOCC1)c1ccccc12 | 3.61%
5 | O=C(O)c1ccc(/C=N/NC(=O)c2ccc(NS(=O)(=O)c3cccs3)cc2)cc1 | 7.29%
6 | CC(=O)/C(=C/N(C)C)C(=O)Nc1ccc(Cl)cc1Cl | 5.27%
7 | CN(C)CCNC(=S)Nc1ccc(Cl)cc1Cl | 3.74%
8 | Cc1cc(=O)n2nc(N3CCC(C(=O)N4CCN(C)CC4)CC3)sc2n1 | -6.22%
9 | CCN(CC)S(=O)(=O)c1ccc(C)c(NC(=O)Cn2cnc3cc([N+](=O)[O-])ccc3c2=O)c1 | -5.31%
10 | O=C(CSc1nnc(-c2ccccc2)o1)N1CCc2ccccc2C1 | 0.6%
11 | COc1ccc(-c2nnc(SCC(=O)N3CCc4ccccc4C3)o2)cc1 | 55.5%
12 | COc1cccc(CNc2ccc(F)c(Cl)c2)c1OC | 9.35%
13 | COc1ccc(NC(=O)C(OC)c2ccccc2)cc1Cl (stereo not drawn) | 4.82%
14 | O=C(/C=C/c1ccc(Cl)cc1)NCc1ccco1 | -3.37%
15 | CCn1c(SCC(=O)Nc2ccc(C)cc2)nc2nc3c(cc2c1=O)COC(C)(C)C3 | 11.8%
16 | Nc1o[nH]c(=O)c1Cc1ccccc1 | -2.12%
17 | CCOC(=O)c1sc(NC(=O)CNCc2cccnc2)c(C(=O)OCC)c1C | 0.97%
18 | CCOC(=O)c1sc(NC(=O)CCN2C(=O)c3ccccc3C2=O)c(C(=O)OCC)c1C | -2.12%
19 | CC1CCN(CC(=O)NCc2ccco2)CC1 | -7.7%
20 | COC(=O)c1sccc1NC(=O)COc1cccc(C)c1 | 0.14%

Row | SMILES | inhibition
21 | O=C(NC(=S)Nc1ccc(CN2CCOCC2)cc1)c1ccc(-c2ccc(Br)cc2)o1 | 42.5%
22 | NC(=O)c1ccc(NC(=O)c2ccc(CN3CCOCC3)cc2)cc1 | -7.24%
23 | O=C(Nc1ccc(CN2CCOCC2)cc1)c1ccc(-c2cccc(Cl)c2)o1 | 8.55%
24 | Cc1cc(CSc2ccccc2)ccc1NC(=O)c1ccc(CN2CCOCC2)cc1 | 7.66%
25 | CC(OC(=O)c1ccccc1Oc1ccccc1)C(=O)NC1CC1 (stereo not drawn) | 4.72%
26 | O=S(=O)(Nc1nc2ccccc2nc1-[n+]1ccccc1)c1ccc(Cl)cc1 | -0.65%
27 | O=C1c2cccc3cc([N+](=O)[O-])cc(c23)C(=O)N1c1ccccc1O | 6.45%
28 | Nc1cc2c3c(cccc3c1)C(=O)N(CCN1CCCC1)C2=O | 18.6%
29 | Cc1nn(-c2ccccc2)c(Cl)c1C(=O)NCC(=O)O | 4.16%
30 | Fc1cccc(-n2ncc(-c3nnnn3-c3ccccc3)c2C(F)(F)F)c1 | -6.57%
31 | O=[N+]([O-])c1c(NCCCO)cc(Sc2ccc(Cl)cc2)c2nonc12 | 53.5%
32 | O=[N+]([O-])c1c(NCCCO)cc(SCc2ccco2)c2nonc12 | 74.7%
33 | CC(=O)OCCNc1cc(Sc2nc3ccccc3[nH]2)c2nonc2c1[N+](=O)[O-] | -3.19%
34 | CC(=O)OCCCNc1cc(Sc2ccc(C)cc2)c2nonc2c1[N+](=O)[O-] | 13.8%
35 | O=[N+]([O-])c1c(NCc2ccco2)ccc2nonc12 | -3.46%
36 | CC(=O)OCCCNc1cc(Sc2ccc(Cl)cc2)c2nonc2c1[N+](=O)[O-] | 8.58%
37 | CCC(=O)OCCNc1cc(Sc2nc3ccccc3[nH]2)c2nonc2c1[N+](=O)[O-] | 42.4%
38 | N/C(=N\OC(=O)COc1ccccc1Cl)c1ccc(Cl)cc1 | 7.15%
39 | COc1cc2c(cc1OC)CN(C(=O)CSc1nc(N)c(C#N)cc1C#N)CC2 | -0.19%
40 | CCN(CC)CCN(C(=O)c1ccc(Br)s1)c1nc2cc3c(cc2s1)OCO3 | 4.27%

Row | SMILES | inhibition
41 | CCCCNC(=O)CCCCC(=O)N/N=C/c1ccccc1Cl | -1.94%
42 | COc1ccc(O)c(C2=Nc3ccccc3N=C(c3ccco3)C2)c1 | 6.13%
43 | COc1ccc(NC(=O)NC2CCCCC2C)cc1 (stereo not drawn) | 0.36%
44 | COc1ccc(C2(C(=O)N3CCCC3)CCOCC2)cc1OC | -12.9%
45 | COc1cc(OC)c2c(-c3ccccc3)cc(=O)oc2c1C(CC(=O)N1CCCC1)c1ccc2c(c1)OCO2 (stereo not drawn) | 0.92%
46 | CCN(CC)CCC(c1ccc(N(C)C)cc1)c1c(OC)cc(OC)c2c(-c3ccccc3)cc(=O)oc12 (stereo not drawn) | 14.1%
47 | COc1cc(OC)c2c(-c3ccccc3)cc(=O)oc2c1C(CC(=O)N1CCOCC1)c1ccc2c(c1)OCO2 (stereo not drawn) | 0.96%
48 | CCN(CC)C(=O)CC(c1ccc2c(c1)OCO2)c1c(OC)cc(OC)c2c(-c3ccccc3)cc(=O)oc12 (stereo not drawn) | -2.83%
49 | COc1cc(OC)c2c(-c3ccccc3)cc(=O)oc2c1C(CCN1CCCC1)c1ccc2c(c1)OCO2 (stereo not drawn) | 77%
50 | COc1cc(OC)c2ccc(=O)oc2c1C(CCN1CCCC(C)C1)c1ccc2c(c1)OCO2 (stereo not drawn) | -5.64%
51 | CCN(CC(=O)NCc1ccc(F)cc1)CC(=O)Nc1ccccc1-c1ccccc1 | -6.65%
52 | C=CCN1C(=O)C(CC(=O)Nc2ccccc2F)S/C1=N\c1nccs1 (stereo not drawn) | 6.25%
53 | CCCNC(=O)C(=O)NCCC1=CCCCC1 | -4.88%
54 | COc1cccc(OC)c1C(=O)Nc1c(C)n(C)n(-c2ccccc2)c1=O | 0.17%
55 | O=C(COc1ccc(Br)cc1CO)Nc1ccc(F)cc1 | 9.43%
56 | CCCCN(C)C(=O)C(Cc1ccccc1)NS(=O)(=O)c1ccc2c(c1)CCC(=O)N2 (stereo not drawn) | -4.66%
57 | CNC(=S)N(Cc1ccco1)Cc1cc2cc(OC)ccc2[nH]c1=O | -3.07%
58 | CCCCCCNC(=O)N1C/C=C\C(c2ccc(OC)cc2)N(Cc2ccc(F)cc2)C(=O)C1 (stereo not drawn) | -0.25%
